The text below walks through data of PubChem BioAssay (NCATS).

SMILES strings stand for the structures. Records with an inconclusive call do not appear. A call without a number means that no potency is given here. Some compounds were tested as several samples or in several runs, with calls that do not always agree. Calls of active or inactive are those of the source. Unless noted, calls follow the shape of the dose curve; as a rule, active = well fitted curve in the direction sought with a large enough effect; inconclusive = small, poorly fitted or top-dose-only effect, or another doubt; inactive = no such curve, though single readings can be large; an effect the other way counts as inactive or inconclusive. Peptide text beside a SMILES is read from it.

Assay [1] has as its target ATP-dependent 6-phosphofructokinase (Trypanosoma brucei brucei) (UniProt O15648). The assay is described as follows: qHTS Assay to Find Inhibitors of T. brucei phosphofructokinase: hit validation (AID 492961).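 Also: luminescence reports ADP formed as PFK phosphorylates fructose-6-phosphate with ATP; series mostly up to about 51 µM.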 Summed up: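 ADP-Glo luminescence read-out of ADP formed by 1.25 nM PFK from 0.1 mM ATP and 0.5 mM F6P (TEA pH 8.0, 45 min, RT). Compounds titrated; activity normalized to no-enzyme and full-enzyme controls.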

The target of assay [2] is Ubiquitin carboxyl-terminal hydrolase 1 (Homo sapiens) (UniProt O94782). Kind of assay: Inhibitors of USP1/UAF1: Pilot qHTS (AID 504865).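 Also: rhodamine fluorescence freed from ubiquitin-rhodamine substrate followed over time; top concentration of the series differs between compounds; nearly all actives have a fitted effect of over 35% in size.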 Summed up:
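USP1/UAF1 complex (1nM) preincubated with compound 15 min at room temperature, then Ub-Rho substrate (150nM final) added. Fluorescence read kinetically at 480/540 nm, 6 reads every 60 seconds. Buffer: 50mM HEPES pH 7.8, 0.5mM EDTA, 0.1 mg/ml BSA, 1mM TCEP, 0.01% Tween-20.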

The target of assay [3] is Thioredoxin reductase 1, cytoplasmic (Rattus norvegicus) (UniProt O89049). Kind of assay: qHTS Assay for Substrates of Mammalian Selenoprotein Thioredoxin Reductase 1 (TrxR1) (AID 488772).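 Also: series mostly up to about 57 µM; a drop in NADPH fluorescence below the no-compound background marks a TrxR1 substrate.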 Summed up: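 In this dual-purpose format, potential substrates are identified from the first fluorescence read after selenite addition, not from the 8-minute delta. Rat enzyme is preincubated with NADPH and then with compound at ~22 deg C.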
Chain of Thioredoxin reductase 1, cytoplasmic (Rattus norvegicus) (O89049 whole entry, looked up): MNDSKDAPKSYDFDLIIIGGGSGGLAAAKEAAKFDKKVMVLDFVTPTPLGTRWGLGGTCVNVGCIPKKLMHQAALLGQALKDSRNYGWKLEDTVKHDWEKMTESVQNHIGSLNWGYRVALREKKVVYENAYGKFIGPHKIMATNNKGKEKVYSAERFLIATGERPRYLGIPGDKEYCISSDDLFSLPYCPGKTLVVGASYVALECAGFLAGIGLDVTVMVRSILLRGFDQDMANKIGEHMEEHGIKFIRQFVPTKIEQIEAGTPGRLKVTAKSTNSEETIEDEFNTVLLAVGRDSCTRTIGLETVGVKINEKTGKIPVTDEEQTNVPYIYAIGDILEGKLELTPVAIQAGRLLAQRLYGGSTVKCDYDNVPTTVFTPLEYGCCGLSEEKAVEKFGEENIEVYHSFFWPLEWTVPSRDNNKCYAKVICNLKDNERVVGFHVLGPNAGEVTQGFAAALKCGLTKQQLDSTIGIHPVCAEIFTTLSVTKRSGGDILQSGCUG
(Quantitative high-throughput screening tests each substance at several concentrations.)

Assay [4] concerns the target Flap endonuclease 1 (Homo sapiens) (UniProt P39748). Kind of assay: qHTS Validation Assay for the Inhibitors of Human Flap endonuclease 1 (FEN1) (AID 488816). Summed up:
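qHTS format: compounds and 10 nM FEN1 incubated 15 min at room temperature before adding 50 nM substrate. Cleavage followed by reads at 0 and 15 min; normalized data fitted to a four-parameter Hill curve.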

The target in assay [5] is M-phase phosphoprotein 8 (Homo sapiens) (UniProt Q99549). Kind of assay: qHTS Validation Assay for Inhibitors for MPP8 Chromodomain Interactions with Methylated Histone Tails (AID 488949). Also: nearly all actives have a fitted effect of over 55% in size. Also: potency is read from the fitted curve at half-maximal effect. Summed up:
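MPP8 (50 nM) was preincubated with biotinylated H3(1-18)K9me3 peptide (50 nM) in PBS pH 7.4, 0.01% Tween-20 for 30 min at room temperature, then with compounds for 30 min; binding was detected by AlphaScreen.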

Assay [6] addresses Chromobox protein homolog 1 (Homo sapiens) (UniProt P83916). Kind of assay: qHTS Validation Assay for Inhibitors of HP1-beta Chromodomain Interactions with Methylated Histone Tails (AID 488953). Also: potency is read from the fitted curve at half-maximal effect; nearly all actives have a fitted effect of over 50% in size. Put shortly: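 AlphaScreen proximity readout: streptavidin donor and Ni-chelate acceptor beads, 10 ug/mL final, 30 min dark, RT. Complex of 50 nM HP1-beta and 50 nM b-H3(1-18)K9me3 formed 30 min, then compound-treated 30 min; PBS pH 7.4/0.01% Tween-20.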

For assay [7], the target named is Methanococcus maripaludis chaperonin (MmCpn) (UniProt Q6LX38). Kind of assay: High-Throughput Screening for Modulators of Cytosolic Chaperonin Activity: MmCpn Primary Screen (AID 488978).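 Also: 50 nM MmCpn enzyme hydrolysing 30 µM ATP at 37 °C.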 Put shortly:
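MmCpn (50 nM final) was preincubated with compound 5 min at RT, then 30 uM ATP (final) was added and the reaction ran 10 min at 37C. ADP produced was detected by Transcreener HTRF (ex 320 nm; em 590/665 nm).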

For assay [8], the target named is Thyrotropin-releasing hormone receptor (Homo sapiens) (UniProt P34981). The assay is described as follows: qHTS for Small Molecule Agonists and Allosteric Enhancers of Human TRH Receptor: Validation Screen for Agonists (AID 493127;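 active = calcium activation more than 3 SD above the typical response in the agonist read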;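 also: intracellular calcium rise by fluo-8 fluorescence before TRH EC20 addition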). Particulars: TRH receptor agonist cell assay; at 2 µM; stronger effect = higher value. Summed up:
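Read-out: intracellular calcium release measured kinetically by FDSS (fluo-8, ex 480/em 530 nm), 1 reading/s after a 10-cycle baseline. TRHR cells, 2000/well, cultured 18 h at 33.5C, dye-loaded at room temp. Compound-evoked positive calcium signal flags agonists.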

Assay [9] is described as follows: Nrf2 qHTS screen for inhibitors: Validation (AID 493153; active = well fitted inhibition curve with a large enough effect in the main read-out, with a control signal flat, not every such curve was filed as active). The settings on record: Potency: luciferase luminescence; viability change: measured here: cytotoxicity max response. Put shortly: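 Concentration-response test in A549 ARE_Fluc reporter cells (5% FBS OPTI-MEM), compound exposure 18-24 h at 37°C, 5% CO2. Cell viability measured first by CellTiter-Fluor fluorescence; ARE-driven luciferase luminescence then measured as Nrf2 activity.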

A short description of assay [10]: qHTS for Inhibitors of Cell Surface uPA Generation: Validation Assay (AID 493164).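 Also: RAW 264.7 macrophage cells exposed to compound for 18 h.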 Put shortly: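 Compounds are titrated over seven points (2.45 nM–38.3 uM final) onto pre-plated RAW 264.7 cells and incubated for 18 h. Retained intracellular ATP, measured with ATP-Lite, indicates blocked lethal factor entry.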
The nature of assay [11]: Validation screen for small molecules that induce DNA re-replication in SW480 colon adenocarcinoma cells (AID 504364). Also: potency is read from the fitted curve at half-maximal effect. Put shortly:
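Read-out: total Hoechst intensity of nuclei by fluorescence scanning imager; hits raise the fraction of nuclei with elevated DNA content. Cells received compound for 48 hr at 37 C before a 40 min stain.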

The target of assay [12] is Peptidyl-prolyl cis-trans isomerase NIMA-interacting 1 (Homo sapiens) (UniProt Q13526). The assay is described as follows: qHTS Validation Assay to Find Inhibitors of Pin1 (AID 504536; active = well fitted inhibition curve with a large enough effect in the polarisation, with a control signal flat, not every such curve was filed as active; the % refers to the polarisation). Summed up:
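Fluorescence polarization competition: compounds (titration) displace HiFluor-488-labeled Pin1-1b peptide from Pin1 (0.3 uM final) in pH 7.5 HEPES buffer with DTT, 10 min at room temperature; %Activity normalized to no-enzyme wells, curves fitted.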

The target in assay [13] is Phosphoglycerate kinase, glycosomal (Trypanosoma brucei brucei) (UniProt P07378). The assay is described as follows: qHTS Validation Assay to Find Inhibitors of Phosphoglycerate Kinase (AID 504547). Put shortly:
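Luminescence end-point (Kinase-Glo Plus, 10 min) after a 60 min room-temperature coupled reaction. GAPDH at 100nM final supplies 1,3-BPG to PGK. Buffer: 100mM TEA pH 7.6, 5mM MgCl2, 0.01% Tween-20. Wells lacking PGK served as controls.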

The target of assay [14] is phosphoglycerate mutase (Leishmania major) (UniProt Q4Q090). The assay is described as follows: qHTS Validation Assay to Find Inhibitors of Phosphoglycerate Mutase (AID 504548).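 Also: end-point luminescence from Kinase-GloPlus after the PGAM reaction; series mostly up to about 58 µM.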 The settings on record: Potency: inhibition qHTS. Summed up:
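L. major PGAM (1.25nM final) was added to substrate buffer and pinned compound, incubated 45 minutes at room temperature, then Kinase-GloPlus added; luminescence read after 10 minutes. Buffer: 100 mM TEA pH 7.6, 5 mM MgCl2, 0.01% Tween-20.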

Chain of ATP-dependent 6-phosphofructokinase (Trypanosoma brucei brucei) (O15648 whole entry, looked up): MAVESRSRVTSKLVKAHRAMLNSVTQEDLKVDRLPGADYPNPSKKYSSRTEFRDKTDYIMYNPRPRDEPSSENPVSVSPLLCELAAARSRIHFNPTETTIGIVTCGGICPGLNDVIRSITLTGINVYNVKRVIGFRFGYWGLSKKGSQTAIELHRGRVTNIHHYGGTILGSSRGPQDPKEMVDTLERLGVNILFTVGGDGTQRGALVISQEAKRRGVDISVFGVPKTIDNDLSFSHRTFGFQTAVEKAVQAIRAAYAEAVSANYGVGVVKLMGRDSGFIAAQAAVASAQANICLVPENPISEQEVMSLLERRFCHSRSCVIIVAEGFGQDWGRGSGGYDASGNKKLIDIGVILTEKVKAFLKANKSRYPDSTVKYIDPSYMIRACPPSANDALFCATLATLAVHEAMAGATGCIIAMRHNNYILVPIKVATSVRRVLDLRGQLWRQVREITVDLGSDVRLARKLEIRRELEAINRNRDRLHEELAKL
Chain of Ubiquitin carboxyl-terminal hydrolase 1 (Homo sapiens) (O94782 whole entry, looked up): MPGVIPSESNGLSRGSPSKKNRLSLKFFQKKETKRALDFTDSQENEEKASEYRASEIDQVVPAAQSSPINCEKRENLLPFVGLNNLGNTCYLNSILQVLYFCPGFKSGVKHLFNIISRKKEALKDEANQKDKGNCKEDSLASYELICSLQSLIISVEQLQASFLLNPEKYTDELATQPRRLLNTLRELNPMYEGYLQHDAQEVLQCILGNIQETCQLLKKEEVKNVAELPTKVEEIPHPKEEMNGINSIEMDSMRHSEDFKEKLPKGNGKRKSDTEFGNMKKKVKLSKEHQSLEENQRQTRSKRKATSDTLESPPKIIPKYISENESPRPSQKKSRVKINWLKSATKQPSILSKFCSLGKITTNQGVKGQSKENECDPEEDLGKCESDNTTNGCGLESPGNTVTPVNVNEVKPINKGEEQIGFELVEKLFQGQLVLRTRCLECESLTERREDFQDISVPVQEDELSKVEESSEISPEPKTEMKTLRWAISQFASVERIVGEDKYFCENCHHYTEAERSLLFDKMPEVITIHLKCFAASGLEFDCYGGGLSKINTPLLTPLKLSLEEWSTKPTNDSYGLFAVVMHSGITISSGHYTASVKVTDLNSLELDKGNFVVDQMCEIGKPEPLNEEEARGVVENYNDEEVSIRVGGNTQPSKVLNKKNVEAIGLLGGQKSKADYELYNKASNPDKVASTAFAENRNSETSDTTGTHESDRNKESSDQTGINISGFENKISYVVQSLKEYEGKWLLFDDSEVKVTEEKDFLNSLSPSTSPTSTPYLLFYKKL
Chain of M-phase phosphoprotein 8 (Homo sapiens) (Q99549 whole entry, looked up): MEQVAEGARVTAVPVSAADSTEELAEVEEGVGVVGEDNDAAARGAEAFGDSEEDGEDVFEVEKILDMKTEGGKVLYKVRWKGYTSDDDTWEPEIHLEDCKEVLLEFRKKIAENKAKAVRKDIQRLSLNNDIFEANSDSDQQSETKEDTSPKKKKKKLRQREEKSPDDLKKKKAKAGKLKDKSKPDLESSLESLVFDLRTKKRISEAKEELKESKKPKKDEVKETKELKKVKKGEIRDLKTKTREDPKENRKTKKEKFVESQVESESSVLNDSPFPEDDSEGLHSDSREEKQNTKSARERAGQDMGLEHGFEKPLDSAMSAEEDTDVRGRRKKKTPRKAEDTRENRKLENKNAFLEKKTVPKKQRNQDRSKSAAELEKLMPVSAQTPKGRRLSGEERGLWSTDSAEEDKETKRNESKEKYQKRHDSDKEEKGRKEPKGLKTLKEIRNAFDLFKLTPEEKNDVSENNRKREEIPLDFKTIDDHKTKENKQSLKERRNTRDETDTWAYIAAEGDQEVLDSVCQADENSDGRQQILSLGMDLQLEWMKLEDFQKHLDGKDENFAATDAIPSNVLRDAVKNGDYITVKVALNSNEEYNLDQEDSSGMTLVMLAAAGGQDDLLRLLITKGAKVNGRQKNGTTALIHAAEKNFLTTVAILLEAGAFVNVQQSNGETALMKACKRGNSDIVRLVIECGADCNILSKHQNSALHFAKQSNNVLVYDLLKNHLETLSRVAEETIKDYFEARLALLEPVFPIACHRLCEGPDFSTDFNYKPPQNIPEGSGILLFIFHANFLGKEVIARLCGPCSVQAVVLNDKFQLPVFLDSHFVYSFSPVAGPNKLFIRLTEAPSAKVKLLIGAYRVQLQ
Chain of Chromobox protein homolog 1 (Homo sapiens) (P83916 whole entry, looked up): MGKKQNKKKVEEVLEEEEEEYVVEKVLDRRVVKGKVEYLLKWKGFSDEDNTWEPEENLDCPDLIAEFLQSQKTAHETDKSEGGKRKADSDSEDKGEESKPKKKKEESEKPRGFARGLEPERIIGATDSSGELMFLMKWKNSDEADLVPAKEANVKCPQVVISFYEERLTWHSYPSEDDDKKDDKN
Chain of Peptidyl-prolyl cis-trans isomerase NIMA-interacting 1 (Homo sapiens) (Q13526 whole entry, looked up): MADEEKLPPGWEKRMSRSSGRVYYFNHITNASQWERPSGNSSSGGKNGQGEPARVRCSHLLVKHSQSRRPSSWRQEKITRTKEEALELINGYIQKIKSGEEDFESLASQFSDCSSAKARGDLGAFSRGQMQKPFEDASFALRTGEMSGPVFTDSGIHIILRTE
Chain of phosphoglycerate mutase (Leishmania major) (Q4Q090 1-553): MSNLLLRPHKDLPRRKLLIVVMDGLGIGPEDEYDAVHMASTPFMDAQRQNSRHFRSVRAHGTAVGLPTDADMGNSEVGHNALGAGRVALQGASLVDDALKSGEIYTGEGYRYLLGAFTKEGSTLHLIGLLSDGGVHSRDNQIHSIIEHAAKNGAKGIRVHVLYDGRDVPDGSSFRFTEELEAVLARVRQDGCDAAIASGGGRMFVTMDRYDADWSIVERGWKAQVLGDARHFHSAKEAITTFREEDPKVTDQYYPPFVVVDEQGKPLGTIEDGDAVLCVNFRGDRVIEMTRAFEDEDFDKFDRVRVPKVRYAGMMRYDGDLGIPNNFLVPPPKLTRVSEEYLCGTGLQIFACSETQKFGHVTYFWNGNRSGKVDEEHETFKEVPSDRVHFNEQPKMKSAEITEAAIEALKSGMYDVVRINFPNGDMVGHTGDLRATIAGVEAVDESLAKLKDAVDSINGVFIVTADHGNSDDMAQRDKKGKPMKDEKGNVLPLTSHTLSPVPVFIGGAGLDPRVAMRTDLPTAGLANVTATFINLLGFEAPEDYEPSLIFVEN
Chain of Phosphoglycerate kinase, glycosomal (Trypanosoma brucei brucei) (P07378 whole entry, looked up): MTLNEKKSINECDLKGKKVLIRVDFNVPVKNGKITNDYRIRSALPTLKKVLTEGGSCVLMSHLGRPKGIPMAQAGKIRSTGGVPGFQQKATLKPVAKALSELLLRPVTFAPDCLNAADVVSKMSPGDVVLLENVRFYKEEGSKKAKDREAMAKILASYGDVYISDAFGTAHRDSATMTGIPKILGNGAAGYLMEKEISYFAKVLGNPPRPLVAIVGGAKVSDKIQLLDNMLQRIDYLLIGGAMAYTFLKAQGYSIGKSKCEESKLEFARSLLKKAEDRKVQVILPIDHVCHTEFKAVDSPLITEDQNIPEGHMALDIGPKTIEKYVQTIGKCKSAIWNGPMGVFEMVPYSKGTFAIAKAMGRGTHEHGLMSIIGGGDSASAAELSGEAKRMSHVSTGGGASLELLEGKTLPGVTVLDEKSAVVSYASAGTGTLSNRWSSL
Chain of Methanococcus maripaludis chaperonin (MmCpn) (Q6LX38 1-543): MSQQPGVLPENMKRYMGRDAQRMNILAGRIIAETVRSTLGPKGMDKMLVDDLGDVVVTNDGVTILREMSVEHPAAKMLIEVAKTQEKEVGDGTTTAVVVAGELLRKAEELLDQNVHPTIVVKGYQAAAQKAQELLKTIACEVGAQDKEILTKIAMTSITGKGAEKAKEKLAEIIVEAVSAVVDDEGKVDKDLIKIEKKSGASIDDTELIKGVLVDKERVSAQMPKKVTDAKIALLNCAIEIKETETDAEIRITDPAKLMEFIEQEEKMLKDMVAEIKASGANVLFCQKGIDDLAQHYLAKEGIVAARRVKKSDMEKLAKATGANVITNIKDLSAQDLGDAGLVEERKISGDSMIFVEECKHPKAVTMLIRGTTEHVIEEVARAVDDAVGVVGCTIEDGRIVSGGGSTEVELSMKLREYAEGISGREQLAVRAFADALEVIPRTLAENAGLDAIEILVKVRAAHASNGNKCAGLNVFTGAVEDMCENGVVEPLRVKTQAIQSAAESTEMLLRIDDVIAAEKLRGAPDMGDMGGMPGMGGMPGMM
Chain of Thyrotropin-releasing hormone receptor (Homo sapiens) (P34981 whole entry, looked up): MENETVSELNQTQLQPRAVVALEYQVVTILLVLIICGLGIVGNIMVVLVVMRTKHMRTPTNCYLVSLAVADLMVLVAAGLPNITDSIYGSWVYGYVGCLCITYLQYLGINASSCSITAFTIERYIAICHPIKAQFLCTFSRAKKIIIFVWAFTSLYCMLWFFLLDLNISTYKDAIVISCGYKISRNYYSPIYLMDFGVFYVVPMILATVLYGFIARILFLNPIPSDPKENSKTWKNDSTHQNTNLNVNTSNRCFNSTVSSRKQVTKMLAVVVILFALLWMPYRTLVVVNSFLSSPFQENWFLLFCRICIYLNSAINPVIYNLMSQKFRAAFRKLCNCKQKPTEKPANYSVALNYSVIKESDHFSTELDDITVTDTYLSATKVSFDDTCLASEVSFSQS

Consider `CC(C)c1ccc2oc3nc(N)c(C(=O)O)cc3c(=O)c2c1`, for which the molecule was called inactive in [1].

Turning to `CCOc1cc(CC(=O)N[C@@H](CC(C)C)c2ccccc2N2CCCCC2)ccc1C(=O)O`, the molecule was called inactive in assay [1]. In [2], the Potency entry is “inactive”.

On to `COC(=O)[C@H](Cc1ccccc1)NC(=O)[C@@H](N)CC(=O)O` (H-Asp-Phe-OMe), for which the result in [1] was inactive. In addition, the Potency result in assay [2] was “inactive”.

As for `COc1ccc(C2(C#N)CCC(C(=O)O)CC2)cc1OC1CCCC1` (centres undefined), in [1], the call was inactive. In addition, the Potency entry in assay [2] is “inactive”.

Regarding `CCC(C)(Oc1ccc(C2(c3ccc(OC(C)(CC)C(=O)O)cc3)CCCCC2)cc1)C(=O)O` (centres undefined), the outcome in [1] was inactive. Further, the Potency entry in [2] was “inactive”.

`O=C(OC1C[C@H]2CC[C@@H](C1)[N+]21CCCC1)C(O)(c1ccccc1)c1ccccc1` (some centres undefined): the result in assay [1] was inactive. Moreover, the Potency entry in [2] is “inactive”.

For the molecule `CCC[C@@H]1C[C@@H](C(=O)N[C@@H]([C@H]2O[C@H](SC)[C@H](O)[C@@H](O)[C@H]2O)[C@@H](C)O)N(C)C1`, the outcome in assay [1] was inactive. For the same molecule, the Potency entry in [2] is “inactive”.

`Cc1ccc(NC(=O)c2ccc(CN3CCN(C)CC3)cc2)cc1Nc1nccc(-c2cccnc2)n1`: in [1], the result was inactive.

Turning to `CC1=C(C)C(=O)C(C(CCCCCC(=O)O)c2ccccc2)=C(C)C1=O` (centres undefined), in assay [1], the result was inactive.

As to `N[C@@H](Cc1cc(I)c(Oc2cc(I)c(O)c(I)c2)c(I)c1)C(=O)O`, in assay [1], the call was inactive.

As to `COC1=C(OC)C(=O)C(CCCCCCCCCCO)=C(C)C1=O`, in assay [1], the outcome was inactive. For the same molecule, in assay [2], the Potency result was “inactive”.

As to `Cc1c(C(=O)NN2CCCCC2)nn(-c2ccc(Cl)cc2Cl)c1-c1ccc(Cl)cc1`, the molecule was called inactive in assay [1].

Turning to `C[C@H](Cn1cnc2c(N)ncnc21)OCP(=O)(O)O`, the result in assay [1] was inactive. Moreover, the Potency result in [2] is “inactive”.

`CN(C)C(=O)COC(=O)Cc1ccc(OC(=O)c2ccc(N=C(N)N)cc2)cc1`: the result in assay [1] was inactive. Further, in assay [2], the Potency result was “inactive”.

On to `O=C1CCc2ccc(OCCCCN3CCN(c4cccc(Cl)c4Cl)CC3)cc2N1`, for which the result in [1] was inactive.

Turning to `Nc1cc(C(Cl)=C(Cl)Cl)c(S(N)(=O)=O)cc1S(N)(=O)=O`, in assay [1], the result was inactive.

Regarding `CCCCCCCCCCCCCCCCCCCCCCO`, the outcome in assay [1] was inactive. The Potency result in assay [2] was “inactive”.

As to `C[C@]12CCC(=O)C=C1CC[C@@H]1[C@H]2[C@@H](O)C[C@@]2(C)[C@H]1CC[C@]2(O)C(=O)CO`, the result in assay [1] was inactive. The Potency entry in assay [2] is “inactive”.

As for `Cc1cc(C2CCCCC2)n(O)c(=O)c1`, in assay [1], the call was inactive.

On to `CCN(CC)C(=S)SSC(=S)N(CC)CC`, for which the call in [3], in assay [7], in assay [10] and in assay [12] was inactive. Also, the Potency result in [4], in assay [9], in assay [13], in assay [14] and in assay [2] was “inactive” in each case. Also, the Potency was 10 µM (active) and inactive in assay [5]; 28.2 µM (active) in assay [6]; 0.206 µM (active) in assay [11]. For the same molecule, in assay [8], the activation is 4% (inactive). In [9], the viability change amounted to 1.38%.
